# Bioassay records deposited in PubChem by The Scripps Research Institute Molecular Screening Center.
# Hits are enriched below; roughly 3.4% of the tested compounds scored in any of these assays.
# FBW7 activator – activators of human E3 ligase FBW7. Q969H0. AlphaScreen FBW7–phospho-cyclin E peptide binding, activator screen. normalized activity (activation), % at 26.1 µM. hit rate 0.13% among 650,000; in the data active = normalized activity above about 1.9%;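 also: purified mutant Fbw7 with reduced substrate affinity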
# MITF primary – inhibitors of human MITF; AlphaScreen MITF homodimerization, bead proximity signal; inhibition, % at 2.6 µM; hit rate 0.91% among 650,000; in the data active = inhibition above about 50%;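 also: 0% = vehicle wells with protein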
# GPR151 ag – human GPR151 activation. PathHunter beta-arrestin GPR151 cells, luminescence. activation, % at 11.2 µM. hit rate 1% among 650,000; in the data active = activation above about 4.9%;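 also: 0% = median of compound wells and 100% = cells with positive control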
# TEAD-YAP block – TEAD-YAP interaction inhibition | HEK-TIYL cells, TEAD-Gal4/YAP UAS-luciferase luminescence | inhibition, % at 9.12 µM | hit rate 1.4% among 640,000 | AID 1259422; in the data active = inhibition above about 32%;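 also: 0% = median of test compound wells and 100% = reference inhibitor wells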
# GPR151 conf act – human GPR151 activation, confirmation screen; 6,700 tested, under 10 active; GPR151 PathHunter beta-arrestin cells, luminescence, 90 min; % of EA-reagent control over plate median; activation, % at 11.2 µM; shares compounds with GPR151 ag;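 active = mean percent activation across replicates above the confirmation screen cutoff of 4.91%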
# GPR119 ag – activates human GPR119 in a GPR151 counter-screen | hit rate 0.3% among 6,700 | GPR119 PathHunter beta-arrestin cells, luminescence, 90 min; 0 = compound-well median, 100 = enzyme-acceptor control | shares compounds with GPR151 ag | activation, % at 11.2 µM | AID 1508611;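 active = mean percent activation in the counterscreen above 29.09%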;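 also: counterscreen on off-target GPR119 to flag nonselective hits from the GPR151 activator screen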
# Target sequence (Q8TDV5 whole entry, looked up): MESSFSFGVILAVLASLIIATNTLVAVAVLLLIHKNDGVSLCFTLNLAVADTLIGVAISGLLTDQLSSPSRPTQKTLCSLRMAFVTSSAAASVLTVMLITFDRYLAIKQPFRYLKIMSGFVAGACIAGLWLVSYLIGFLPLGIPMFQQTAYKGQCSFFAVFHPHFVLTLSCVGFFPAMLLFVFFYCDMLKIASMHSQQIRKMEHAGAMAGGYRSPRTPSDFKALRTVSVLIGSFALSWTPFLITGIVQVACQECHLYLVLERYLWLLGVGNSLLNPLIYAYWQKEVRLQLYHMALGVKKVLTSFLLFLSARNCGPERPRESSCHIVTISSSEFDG
# Numbers without * were called inactive; · = not tested or not shown; ! = not active in a repeat.
SMILES,FBW7 activator,MITF primary,GPR151 ag,TEAD-YAP block,GPR151 conf act,GPR119 ag
Nc1c(Cl)ncnc1N1CCN(c2ncnc(Cl)c2N)CC1,-0.1,-3.4,5.4*,-3.4,0.3,6.7
COc1ccc2c(c1)c(CC(=O)Nc1nnc(C)o1)c(C)n2C(=O)c1ccc(Cl)cc1,-0.4,12.8,5.7*,8.7,1.0,1.9
COC(=O)[C@@H]1CCCN1Cc1ccc2c(c1)CN(Cc1ccccc1)CCO2,-0.2,-7.3,-1.1,-3.0,·,·
Clc1ccccc1OCCN1CCNCC1,0.0,3.3,5.4*,6.8,0.9,9.5
Cc1nn(C)cc1CN(C)C(=O)c1cc2nc(-c3cccs3)cc(C(F)(F)F)n2n1,0.6,16.6,-0.2,-11.7,·,·
CCN(CC)S(=O)(=O)c1ccc(C(=O)Nc2nc(-c3ccc(C)cc3C)cs2)cc1,0.2,-1.9,-2.0,6.8,·,·
Cc1cc(OCC(=O)NCc2nc(-c3ccccc3)no2)cc(C)c1Br,0.0,7.8,10.9*,7.8,-0.4,-4.7
CCNc1nc(NCC)n2c(SCC(=O)OCC)nnc2n1,0.0,-1.0,26.0*,11.2,2.4,10.7
O=C(CSc1nc2sc3c(c2c(=O)n1-c1ccccc1)CCCC3)c1ccc2c(c1)OCO2,-0.1,-4.4,3.1,5.2,·,·
O=C1CCCN1CCCNc1cc(N2CCN(Cc3ccc4c(c3)OCO4)CC2)ncn1,0.1,5.6,-1.4,3.5,·,·
O=C1NC(NS(=O)(=O)c2ccccc2)(C(F)(F)F)C(=O)N1c1ccc(Cl)cc1 (centres undefined),-0.1,-7.0,5.9*,4.2,0.5,10.8
CN(C)CCCN(C(=O)c1ccc2ncsc2c1)c1nc2ccccc2s1,0.0,3.3,-1.6,-18.0,·,·
O=C(N/N=C/c1cc(Cl)ccc1O)c1ccccc1O,0.8,-4.8,0.3,-4.7,·,·
CCN(CC)C(=O)C1CCCN(Cc2cccc(OC)c2OC)C1 (centres undefined),0.0,10.4,-0.7,6.4,·,·
Cc1cc(NC(=O)CN2CCN(c3cccc(Cl)c3)CC2)no1,0.0,-3.8,2.3,0.6,·,·
Nc1nnc(SCC(=O)NCCCCNC(=O)CSc2nnc(N)s2)s1,0.0,-0.6,1.4,-2.2,·,·
COc1cc(S(=O)(=O)N2CCN(c3ccc(C)c(C)c3)CC2)ccc1F,0.0,-0.8,5.9*,-2.9,2.3,3.5
COC(=O)COc1ccc(S(=O)(=O)Nc2ccc(NC(C)=O)cc2)cc1C,0.1,5.7,6.2*,1.6,0.9,-10.1
COc1cc(/C=N/Nc2nnc(C(C)(C)C)c(=O)[nH]2)cc(OC)c1OC,0.0,3.4,6.1*,7.6,0.7,-3.4
COc1ccccc1CC(=O)NCC1COc2ccccc2O1 (centres undefined),0.1,13.1,5.7*,-2.4,0.4,11.1
COc1ccccc1NC(=O)C(=O)N/N=C/c1ccc(C(=O)O)cc1,0.1,13.6,5.3*,4.1,0.2,-4.9
CC1=C2C(O)C(=O)OC3CC4C(C)(C)C(=O)C=C[C@]4(C)C(CC1)[C@]23C (some centres undefined),0.0,-3.5,6.0*,-6.4,-0.3,7.4
OCCCn1c(-c2ccc(F)cc2)csc1=Nc1ccc(F)cc1,-0.4,11.1,0.2,-18.9,·,·
Fc1ccccc1NC(=S)N(Cc1cccnc1)Cc1ccccc1Cl,-0.2,3.4,0.0,6.8,·,·
CCOC(=O)C1CCN(C(=O)/C=C/c2cccc([N+](=O)[O-])c2)CC1,-0.1,-0.2,6.6*,-6.9,-0.4,0.6
SMILES,FBW7 activator,MITF primary,GPR151 ag,TEAD-YAP block,GPR151 conf act,GPR119 ag
CCCCCCCn1c(Cc2ccccc2)nc2ccccc21,0.1,-0.7,5.8*,-4.0,-0.4,-1.4
O=C(OCc1ccccc1)c1ccc(OC(=O)c2cc3ccccc3oc2=O)cc1,0.1,-19.0,6.6*,10.8,-0.2,-2.0
O=C(CCl)Nc1ccc(CN2CCCCC2)cc1,0.4,15.7,-1.2,-3.7,·,·
COc1ccc(N2C(=O)NC3CC2(C)Oc2c(OC)cccc23)cc1 (centres undefined),0.0,4.0,0.5,9.9,·,·
CC1=C(c2ccc(C)cc2)S(=O)(=O)NC1=NCc1ccccc1,0.1,6.5,0.1,-9.8,·,·
CC(=O)Nc1ccc2oc(-c3ccncc3)nc2c1,0.0,0.7,5.1*,-22.5,0.1,-0.6
COc1ccc(C(CC(=O)O)NC(=O)COc2ccccc2)cc1OC (centres undefined),0.1,-11.2,-1.2,-4.8,·,·
O=C(Nc1cccnc1)c1cc2n(n1)C(C(F)(F)F)CC(c1ccc(Cl)cc1)N2 (centres undefined),-0.1,-5.2,5.0*,-23.1,0.9,2.5
COCC(=O)Oc1c(Sc2c(F)c(F)c(F)c(F)c2F)c(C)nn1C(C)(C)C,-0.4,9.4,0.4,26.2,·,·
CCCNc1nc(Nc2ccccn2)nc2c1ncn2-c1ccccc1,0.1,6.1,-0.8,22.3,·,·
Cc1ccc(NC(=O)COc2ccccc2C(=O)NC(C)c2ccccc2)cc1[N+](=O)[O-] (centres undefined),0.2,17.4,7.1*,9.6,0.2,-13.0
CC(C)=CCC[C@@H](C)C1CC[C@@]2(C)C3=C(CC[C@]12C)[C@@]1(C)CCC(O)C(C)(C)[C@@H]1CC3 (some centres undefined),0.0,-0.7,7.7*!,6.5,0.5,10.7
CS(=O)(=O)NCC1CCC(C(=O)NC2CCN(Cc3ccccc3)CC2)CC1 (centres undefined),0.4,7.6,5.6*,3.3,0.7,10.8
CC1(Cc2ccc(S(C)(=O)=O)cc2)C(=O)Nc2ccc(-c3cccnc3)cc21 (centres undefined),0.9,45.1,0.2,18.9,·,·
Cc1ccc(/C(O)=C2\C(=O)C(=O)NC2c2ccc(F)cc2)cc1 (centres undefined),-0.2,-0.4,0.0,0.6,·,·
O=C(CCCC(=O)N1CCCCC1)NCc1ccco1,-0.1,-4.3,1.0,-11.5,·,·
CC(=O)c1c2c(n3cc4ccccc4cc13)C(=O)c1ccccc1C2=O,0.0,11.5,-1.1,-2.7,·,·
COc1cccc(NC(=O)CSc2nc3ccccc3c(=O)n2CCc2ccc(OC)c(OC)c2)c1,-0.1,4.4,5.0*,-0.7,-1.1,-13.7
COC(=O)c1[nH]c2c(c1C)C(=O)CC(c1ccc(C)cc1)C2 (centres undefined),0.4,3.9,2.6,-26.5,·,·
CC1CCC(NC(=O)CN(C)S(=O)(=O)c2cc3c(cc2Cl)NC(=O)CO3)CC1 (centres undefined),-0.1,0.2,0.2,-4.2,·,·
COc1ccc(C(=O)NC(=S)Nc2ccccc2C(N)=O)cc1Br,-0.1,-8.3,1.8,-0.4,·,·
COc1ccc(/C=C2\SC(=Nc3cccc(C)c3C)NC2=O)c(OC)c1,0.0,3.9,1.0,6.2,·,·
Cc1cc(C)cc(C(=O)Nc2ccc([N+](=O)[O-])cc2C)c1,-0.2,-6.4,8.9*,1.8,-0.2,-3.2
CCN1CCN(CCCOc2cccc(C(C)C)c2)CC1,0.4,48.4,-0.8,7.2,·,·
COc1cc(/C=N/NC(=O)c2ccc(N(C)S(=O)(=O)c3ccccc3)cc2)ccc1O,-0.1,5.3,9.3*,-8.6,0.6,-2.9
COc1ccc(CNCc2ccc3ccccc3c2)cc1OC,-0.1,34.4,5.1*,4.3,0.7,0.6
CCOc1ccc2ccccc2c1C(=O)NCCc1cc2cc(C)c(C)cc2[nH]c1=O,0.0,-5.7,-0.1,6.5,·,·
